Experimental data taken from PubChem BioAssay AID1347076 (National Center for Advancing Translational Sciences (NCATS), 2019).
The campaign covered roughly 400,000 compounds. About 13,000 (3.2%) were called active. Inconclusive results (about 18%) are left out. Calls come from the whole dose curve; as a rule, active = well fitted cell-killing curve with a large enough effect; inconclusive = small, poorly fitted or top-dose-only effect, or effect the other way; inactive = flat fitted curve, though single readings scatter. The list comes from a sample in which actives are over-represented; it also holds similar structures and randomly drawn compounds. Where a call stands in place of a potency, no number is given.

Assay: qHTS assay for MDR1-selective chemotherapeutics: Primary screen using the drug-selected MDR subline cells KB-V1; note: nearly all actives have a fitted effect of over 60% in size
Conditions: KB-V1 MDR cells viability, CellTiter-Glo, 72 h; series mostly up to 46.1 µM
Text: A prime difficulty in effectively treating cancer is the development of cellular resistance to multiple structurally unrelated anticancer drugs, a phenomenon known as multidrug resistance (MDR). […] Numerous strategies to overcome P-gp-mediated MDR have been explored, including the design of drugs that evade recognition and efflux, and development of inhibitors to block efflux and restore drug accumulation. […] An alternative approach is to exploit resistance by identifying drugs that target MDR cells over the non-resistant parental cells from which they were selected. […] The development of MDR1-selective agents represents a new strategy for resolving multidrug resistance, as it remains a long-standing clinical challenge for cancer chemotherapy.
Our goal is to identify compounds that selectively kill P-gp-expressing MDR cells. We will identify MDR1-selective compounds by comparing toxicity of compounds in the screening library against parental, drug-naive (KB-3-1) adenocarcinoma cells as well as their drug-selected MDR sub-line (KB-V1). The differential toxicity of compounds against these two cell lines will be used to identify MDR1-selective compounds, whose cytotoxicity is potentiated, rather than diminished, by P-gp expression. This assay will be utilized to conduct a quantitative high-throughput screen (qHTS) in collaboration with the NIH Chemical Genomics Center to identify selective agents, and probe hits arising from the screen will be validated using secondary assays and characterized through a well-established follow-up research program. This screen was run against the entire NCGC library collection of about 400,000 compounds.
NIH Molecular Libraries Probe Production Network [MLPCN]
NIH Chemical Genomics Center [NCGC]
PI: Michael Gottesman, National Cancer Institute, NIH
Briefly, 5 microL of media containing either KB-V1 cells (columns 1-2, 4-48) are dispensed into Greiner white, treated solid-bottom 1536-well assay plates (media-only control is added to column 3). Compounds are then transferred via Kalypsys pin tool equipped with 1536-pin array (10 nL slotted pins, V&P Scientific, San Diego, CA). Following addition of compound, the plates are incubated at 37 degrees C for 72 hours. CellTiter-Glo (2.5 µL/well) is then added, and the plates are read in a ViewLux reader (Perkin-Elmer, clear luminescence filter, 1 second exposure, 1x binning) following a 10 minute incubation. All cells are dispensed in DMEM phenol-red free media containing 10% FBS.
Library plates were screened starting from the lowest and proceeding to the highest concentration. Vehicle-only plates, with DMSO being pin-transferred to columns 5-48, will be inserted uniformly at the beginning and the end of each library in order to monitor and record any shifts in the background, which can be affected by reagent dispensers or loss in enzyme activity over time. Screening data will be corrected, normalized, and concentration-effect relationships will be derived by using publicly-available NCGC, NCATS curve fitting algorithms (http://ncgc.nih.gov/pub/openhts).
Potency is the fitted concentration of half-maximal effect.

Row | Compound | Potency
1 | COC(=O)c1ccc2nc(-c3ccc(F)cc3)c(Cc3ccc(C)cc3)n2c1 | 9.2 µM (active)
2 | CCOC(=O)C1=CCC2C(=O)N(Cc3ccccc3)C(=O)C12 (stereo unspecified) | inactive
3 | CC(C)C[C@H]1CNC(=O)C(=O)N1C[C@H]1CCCN1C[C@H](Cc1ccc(O)cc1)N1C[C@H](CC(C)C)N(CC2CCCCCC2)C(=O)C1=O | inactive
4 | CSc1ccc(S(=O)(=O)NC2CCCCC2)cc1 | inactive
5 | CN(C)c1ccc(/C=N\Nc2ccc([N+](=O)[O-])cc2[N+](=O)[O-])cc1Cl | inactive
6 | CS(=O)(=O)Nc1ccc(C2=NN(S(C)(=O)=O)C(c3cccs3)C2)cc1 (stereo unspecified) | inactive
7 | CCOC(=O)c1[nH]c(C)c(C(=O)OCC(=O)N2c3ccccc3CC2C)c1C (stereo unspecified) | 2.06 µM (active)
8 | COc1ccc(Nc2ncnc3ccc(Br)cc23)c(OC)c1 | inactive
9 | CC(C)c1nc2ccc(C(=O)O)cc2[nH]1 | inactive
10 | C=CCn1cc(C(=O)NCc2ccc(Cl)cc2)c(=O)c2cc(S(=O)(=O)N(CC)CC)ccc21 | 18.4 µM (active)
11 | CCN(C(=O)CSc1nnc(-c2ccncc2)o1)c1ccccc1 | inactive
12 | COc1ccc([N+](=O)[O-])cc1NC(=O)C(C)OC(=O)C1c2ccccc2Oc2ccccc21 (stereo unspecified) | 9.2 µM (active)
13 | CN(C)CCCOc1ccc(-c2ccc3nccn3c2)cn1 | inactive
14 | O=S1(=O)N=C(Oc2cccc(Br)c2)c2ccccc21 | inactive
15 | CCN(c1ccccc1)S(=O)(=O)c1ccc(N)cc1 | inactive
16 | CC1CCCCN1S(=O)(=O)c1ccc(F)c(C(=O)Nc2ccccc2C(F)(F)F)c1 (stereo unspecified) | inactive
17 | CC1(C(=O)Nc2cccnc2)Cc2c(-c3ccccc3)ccnc2O1 (stereo unspecified) | inactive
18 | Cc1ccc(C)c(N2CCN(C(=O)Cn3ncc4c(=O)oc5ccc(C)cc5c43)CC2)c1 | inactive
19 | COc1ccccc1CNC(=O)c1cc(-c2cc(F)ccc2OC)n[nH]1 | inactive
20 | Cc1ccc(-c2nc(-c3cccnc3)sc2CC(=O)Nc2ccc(C)c(Cl)c2)cc1 | 8.2 µM (active)
21 | CCN(C(=O)Nc1cccc2ccccc12)c1ccccc1 | inactive
22 | CN(C)c1cccc2ccccc12 | inactive
23 | CCn1cc(C(=O)NCc2ccccc2)c(=O)c2cc(S(=O)(=O)N3CCCCC3)ccc21 | inactive
24 | COc1ccc(N(CCC#N)S(=O)(=O)c2ccc(Cl)cc2)cc1 | 16.4 µM (active)

Row | Compound | Potency
25 | COc1ccc(NC(=O)CCC(=O)N2CCN(S(=O)(=O)c3ccc(C)cc3)CC2)c(OC)c1 | inactive
26 | O=C(c1ccccc1)N1N=C(c2ccccc2O)CC1c1ccc(Br)cc1 (stereo unspecified) | inactive
27 | COc1cc(NC(=O)Cn2nc(-c3ccc(C)c(C)c3)ccc2=O)cc(OC)c1 | inactive
28 | CN1CCN(c2ccncc2S(=O)(=O)N2CCCC2)CC1 | inactive
29 | COc1ccc(/C=C/C(=O)Nc2ccc3c(c2)OCCO3)cc1OC | 20.6 µM (active)
30 | O=C(NCC1CCCO1)c1cc2c([nH]c3ccccc32)c(-c2ccc(F)cc2)n1 (stereo unspecified) | 11.6 µM (active)
31 | Oc1ccc(Br)cc1C1C=C(c2ccc3c(c2)OCO3)NC(c2ccc(Cl)cc2)N1 (stereo unspecified) | inactive
32 | Cc1ccc(C=O)cc1Cl | inactive
33 | CC1(C(=O)NS(=O)(=O)c2cccc(F)c2)CCN1C(=O)Cc1ccc(Cl)cc1Cl (stereo unspecified) | inactive
34 | O=C1OCCC1=COCCCCOC=C1CCOC1=O | inactive
35 | COc1ccc(NC(=O)N2CCCC(c3nc(-c4ccc(F)cc4)no3)C2)cc1 (stereo unspecified) | inactive
36 | CCNC(=O)C1(C)CCCN(C(=O)c2c(C)noc2C)C1 (stereo unspecified) | inactive
37 | Cc1ccc(/C=N/NC(=O)CSc2nc3ccccc3o2)cc1 | inactive
38 | Cc1cccc(-n2c(N)c(C(=O)N3CCN(C)CC3)sc2=S)c1 | inactive
39 | CC(NC(=O)Cn1cc(C(F)(F)F)cc(Cl)c1=O)c1ccccc1 (stereo unspecified) | inactive
40 | O=C(NCCN1CCOCC1)c1ccc2c(c1)N(Cc1cccc(Cl)c1)C(=O)c1ccccc1S2(=O)=O | inactive
41 | CC(=O)c1ccc(-c2cnc3c(NC=O)cc(-c4cccc(NS(C)(=O)=O)c4)cn23)cc1 | inactive
42 | CNc1nccc(-c2ccc(Cl)cc2)c1C#N | 8.2 µM (active)
43 | CCS(=O)(=O)N1CCCC(C(=O)NCc2ccc(C)cc2)C1 (stereo unspecified) | inactive
44 | O=C1NC[C@H](CCCCN2C[C@H](Cc3ccccc3)N(Cc3ccccc3)C(=O)C2=O)N(CCc2ccc(O)cc2)C1=O | inactive
45 | c1coc(CNc2ncnc3ccccc23)c1 | inactive
46 | O=C(Nc1cccc(-c2nc3ccccc3o2)c1)c1cccc(Br)c1 | inactive
47 | CN(C)Cc1cn(-c2ccccc2)nc1-c1ccccc1 | inactive
48 | O=C1CCC[C@@H]2C[C@@]3(C[C@@H]4CCN1[C@H]24)Nc1ccccc1NC3=NCc1ccccc1 | inactive

Row | Compound | Potency
49 | CN(Cc1ccccc1)C(=O)[C@@H]1CCCN1C(=O)[C@@H]1CCCN1C(=O)c1c(F)cccc1F | inactive
50 | COc1ccc(CCNC(=O)CCCCn2c(=O)c3ccccc3n(Cc3ccccc3C)c2=O)cc1OC | inactive
51 | O=C(NNC(=O)c1cc2c(s1)CCCC2)c1ccccc1 | inactive
52 | CCCN(CCC)S(=O)(=O)c1cc2c(cc1Br)CCN2C(=O)CC | inactive
53 | O=S(=O)(c1ccc2c(c1)OCCO2)N1CCc2ccccc21 | inactive
54 | Clc1ccccc1Nc1nc(NCc2cccs2)nc2ccsc12 | inactive
55 | Cn1c(=O)c2c(nc(CN3CCOCC3)n2Cc2ccccc2)n(C)c1=O | inactive
56 | COc1cc(N=Cc2c(O)[nH]c3ccccc23)cc(OC)c1OC | 4.11 µM (active)
57 | CC1(C)CC(=O)C=C(c2ccccc2CO)C1=O | inactive
58 | COc1ccc(C(=O)Nc2ncc3c(n2)-c2ccccc2CC3)cc1 | 13 µM (active)
59 | COc1ccc(C(=NN)c2ccc(OC)cc2)cc1 | inactive
60 | OC(c1ccc(Cl)cc1)c1ncc(-c2ccc(Cl)cc2)[nH]1 (stereo unspecified) | inactive
61 | COCCNC(=O)C1C(=O)Nc2ccccc2C(=O)N1c1ccc2c(c1)OCCO2 (stereo unspecified) | inactive
62 | Cc1ccc(CN(C)C[C@@H]2OCc3cnnn3CCCC(=O)N([C@@H](C)CO)C[C@H]2C)cc1 | inactive
63 | COCCn1c(CN(Cc2ccccc2)Cc2ccccc2)nc2c1c(=O)n(C)c(=O)n2C | inactive
64 | COC(=O)Nc1nc2ccc(Sc3ccccc3)cc2[nH]1 | 1.16 µM (active)
65 | CCN1CCCC1CNC(=O)c1ccc2c(c1)NC(=O)/C(=C\c1ccccc1F)S2 (stereo unspecified) | inactive
66 | CCCOc1ccccc1C1CC(=O)Nc2cc3c(cc21)OCO3 (stereo unspecified) | 4.61 µM (active)
67 | CC1(C(=O)Nc2cccc3c2CCCC3)CCN1C(=O)CCc1ccc(Cl)cc1Cl (stereo unspecified) | inactive
68 | COc1cc(NC(=O)C2=C(C)OCCS2)c(Cl)cc1C(=O)NCCCN1CCCC(C)C1 (stereo unspecified) | inactive
69 | Cc1ccc(Cc2cnc(NC(=O)/C(C#N)=C/c3ccc(-c4cccc([N+](=O)[O-])c4)o3)s2)cc1 | 18.4 µM (active)
70 | CC(=O)Nc1ccc(NC(=O)c2cc3sccc3n2Cc2ccc(F)cc2)cc1 | inactive
71 | Cc1ccc(CNC(=O)CCNS(=O)(=O)c2ccc3c(c2)oc(=O)n3C)cc1 | inactive
72 | N#Cc1ccc[n+](CC(=O)c2ccc(O)c(O)c2)c1 | inactive

Row | Compound | Potency
73 | COc1ccc(-c2csc(-c3c(N)c(C(=O)c4ccc(OC)c(OC)c4)n4ccccc34)n2)cc1 | inactive
74 | CCCNC(=O)C1(C)CCCN(C(=O)c2oc3ccccc3c2C)C1 (stereo unspecified) | inactive
75 | Oc1ccc(-c2nc3ccccc3nc2-c2ccc(O)cc2O)c(O)c1 | inactive
76 | CNC[C@H]1OCc2cnnn2CCCC(=O)N([C@H](C)CO)C[C@@H]1C | inactive
77 | CN1CCN(S(=O)(=O)c2ccc(NC(=O)c3ccco3)cc2)CC1 | inactive
78 | CCOc1ccccc1NC(=O)Cn1nnc(C(=O)NCc2cccs2)c1N | 0.58 µM (active)
79 | Cn1c(NCc2cccnc2)nc2cc(-c3ccc(F)cc3)sc2c1=O | inactive
80 | Oc1c(Cl)cc(Cl)c(Cl)c1Cc1c(O)c(Cl)cc(Cl)c1Cl | 5.17 µM (active)
81 | CCOC(=O)C1=C(C)Nc2nc3ccccc3n2C1c1cccs1 (stereo unspecified) | 3.26 µM (active)
82 | CCOC(=O)[C@]12CCC=C1N(Cc1ccccc1)C(=O)[C@H](CC(=O)N1CCCC1)C2 | inactive
83 | Cc1ccc(NC(=O)c2oc3ccccc3c2C)c([N+](=O)[O-])c1 | inactive
84 | Cn1cccc1/C=N/NC(=O)CNc1cccc2ccccc12 | inactive
85 | CNC(=O)c1sc(NCc2ccccc2OC)nc1C | inactive
86 | O=C(c1ccc(S(=O)(=O)N2CCOCC2)cc1)N1CCN(c2ccccc2)CC1 | 16.4 µM (active)
87 | CC1(C)CC2CC(C)(CN2c2ncnc3ccc(Br)cc23)C1 (stereo unspecified) | 2.59 µM (active)
88 | CCc1nc2ccccc2c(C(=O)NCc2ccc(OC)cc2)c1C | inactive
89 | CCCNC(=O)C1(C)CCCN(Cc2c(C)nn(-c3ccccc3)c2C)C1 (stereo unspecified) | inactive
90 | Cc1cccc(CN2CCN(C3CN(Cc4ccccc4)S(=O)(=O)C3)CC2)c1 (stereo unspecified) | inactive
91 | COC(=O)[C@]12CCCCC=C1N(Cc1ccc3c(c1)OCO3)C(=O)[C@H](CC(=O)N1CCOCC1)C2 | inactive
92 | COC(=O)C[C@H]1C=C[C@H](NC(=O)c2ccc(F)cc2)[C@@H](CO)O1 | inactive
93 | CN(C(=O)Cn1nnc(-c2ccc(F)cc2)n1)C1CCS(=O)(=O)C1 (stereo unspecified) | inactive
94 | CN(CC(=O)Nc1ccc(F)cc1)CC(=O)Nc1ccc(Cl)c(S(=O)(=O)N2CCOCC2)c1 | inactive
95 | Cc1ccc2nc(CNC(=O)c3ccccc3)[nH]c2c1 | inactive
96 | Cc1nn2c(=O)cc(COC(=O)CNC(=O)c3ccc(F)cc3)nc2s1 | inactive
